Measured values: PubChem BioAssay (NCATS)
Several values for one entry are separate records, joined by “and”; a condition that tells them apart may be missing. Equal entries are not always repeated. Results filed as inconclusive are left out. Some structures have more than one record in an assay (separate samples or runs), and their calls can disagree. Activity calls are given as the source filed them. Unless noted, calls come from the whole dose curve; as a rule, active = well fitted curve in the direction sought with a large enough effect; inconclusive = small, poorly fitted or top-dose-only effect, or another doubt; inactive = no such curve, though single readings can be large; an effect the other way counts as inactive or inconclusive.

Columns and labels:
[1] = target: Cytochrome P450 1A2 (Homo sapiens) (UniProt P05177); assay: p450-cyp1a2 (AID 410; calls by dose curve; note: potency is the fitted concentration of half-maximal effect;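 for activity change, negative = inhibition: -100% = full effect of reference inhibitor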)
Chain of Cytochrome P450 1A2 (Homo sapiens) (P05177 whole entry, looked up): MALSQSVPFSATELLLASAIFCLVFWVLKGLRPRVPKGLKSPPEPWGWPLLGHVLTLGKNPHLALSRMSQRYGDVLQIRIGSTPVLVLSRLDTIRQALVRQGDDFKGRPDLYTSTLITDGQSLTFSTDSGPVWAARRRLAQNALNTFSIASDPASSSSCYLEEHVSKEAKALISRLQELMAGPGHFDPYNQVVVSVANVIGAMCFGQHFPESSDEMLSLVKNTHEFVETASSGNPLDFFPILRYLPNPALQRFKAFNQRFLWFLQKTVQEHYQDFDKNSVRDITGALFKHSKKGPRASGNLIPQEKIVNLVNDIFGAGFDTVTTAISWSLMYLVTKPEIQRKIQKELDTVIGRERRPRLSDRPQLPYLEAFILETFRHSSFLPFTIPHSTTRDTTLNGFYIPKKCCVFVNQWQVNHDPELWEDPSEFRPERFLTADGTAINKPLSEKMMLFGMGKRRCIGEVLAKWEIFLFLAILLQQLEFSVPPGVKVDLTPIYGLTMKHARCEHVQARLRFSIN
Method in brief: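 20nM CYP1A2, 100uM Luciferin-ME (=Km), 100mM KPO4; cpd 10 min RT; +NADPH regen, 60 min RT; stop/detect 20 min; luminescence. Normalized to furafylline 57 uM = full inhibition.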

[2] = NFAT Signaling Pathway (AID 444; active = well fitted curve in either direction with a large enough effect, not every such curve was filed as active;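 note: carbachol stimulus at about its EC50 of 1 µM final; % is set by controls: 0 for no effect and ±100 for the full control effect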); details: Jurkat NFAT-bla M1, carbachol, beta-lactamase ratio, 5 h
Method in brief: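 Read-out: CCF4 FRET ratio (460 nm/530 nm) after 1 h RT dye loading, used for %activity and AC50 from titration series. Cells: Jurkat NFAT-β-lactamase/M1 line, treated with compound plus 1 uM carbachol for 5 h, 37 °C.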

[3] = Stat Signaling Pathway (AID 446; active = well fitted curve in either direction with a large enough effect, not every such curve was filed as active;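 note: ME-180 cervical cancer cells given 40 pM IL-6 alongside compound; SIE-controlled beta-lactamase reporter measured as 460/530 nm FRET emission ratio; % is set by controls: 0 for no effect and ±100 for the full control effect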); details: ME-180 SIE beta-lactamase reporter, IL-6 stimulated, 5 h
Method in brief: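 Normalization used AC90 stimulation (300 pM IL-6) and AC90 inhibition (125 nM pan-JAK inhibitor at 40 pM IL-6). The underlying signal is SIE-driven beta-lactamase in ME-180 cells after 5 h IL-6 exposure with compound.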

[4] = target: Glucocorticoid receptor (Homo sapiens) (UniProt P04150); assay: GR-EFC Redistribution (AID 451; calls by dose curve; note: potency is the fitted concentration of half-maximal effect); details: CHO-K1 GR-EFC translocation, beta-gal luminescence, 2 h
Chain of Glucocorticoid receptor (Homo sapiens) (P04150 whole entry, looked up, the tested form may be a part): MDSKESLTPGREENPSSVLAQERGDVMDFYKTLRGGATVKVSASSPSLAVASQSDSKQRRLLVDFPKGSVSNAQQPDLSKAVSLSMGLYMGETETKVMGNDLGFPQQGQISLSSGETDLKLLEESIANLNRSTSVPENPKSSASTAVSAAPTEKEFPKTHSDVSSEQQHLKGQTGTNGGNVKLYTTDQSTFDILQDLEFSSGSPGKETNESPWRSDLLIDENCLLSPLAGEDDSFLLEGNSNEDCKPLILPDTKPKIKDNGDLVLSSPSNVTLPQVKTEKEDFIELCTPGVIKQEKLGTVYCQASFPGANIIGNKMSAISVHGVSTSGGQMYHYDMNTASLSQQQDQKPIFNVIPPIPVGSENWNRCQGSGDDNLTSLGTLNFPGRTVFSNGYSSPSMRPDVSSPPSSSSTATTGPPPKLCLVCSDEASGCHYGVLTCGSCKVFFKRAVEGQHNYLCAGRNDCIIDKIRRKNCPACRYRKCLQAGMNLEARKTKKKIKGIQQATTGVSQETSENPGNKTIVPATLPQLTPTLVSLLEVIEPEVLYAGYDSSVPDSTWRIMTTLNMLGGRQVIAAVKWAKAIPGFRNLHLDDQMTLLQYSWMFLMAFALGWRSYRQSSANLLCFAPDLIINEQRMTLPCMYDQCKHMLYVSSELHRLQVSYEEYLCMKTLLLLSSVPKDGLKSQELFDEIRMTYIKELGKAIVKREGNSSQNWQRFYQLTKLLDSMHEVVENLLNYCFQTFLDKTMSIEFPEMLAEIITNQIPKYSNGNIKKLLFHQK
Method in brief: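 Translocation of GR-ED fusion to nuclear EA restores b-gal, read by luminescence after 1 h room-temperature detection. Engineered CHO-K1 biosensor cells, 1,000/well, exposed 2 h at 37 C to titrations up to 46 uM final.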

[5] = target: Mitogen-activated protein kinase 10 (Mus musculus) (UniProt Q61831); assay: JNK3 AlphaScreen Assay (AID 530; active = well fitted curve in either direction with a large enough effect, not every such curve was filed as active;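 note: kinase came from lysate of stimulated human HepG2 cells; signal reports phosphorylation of biotinylated GST-cJun 1-79 at Ser73 with 10 µM ATP; % is set by controls: 0 for no effect and ±100 for the full control effect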)
Method in brief: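 Kinase buffer: 20 mM Tris-HCl pH 7.6, 10 mM MgCl2, 1 mM DTT, 0.1 mM Na3VO4, 0.01% Tween-20; ATP 10 uM. Substrate biotin-GST-cJun(1-79), enzyme from activated HepG2 lysates. Detection by Ser73 phospho-antibody AlphaScreen.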

[6] = target: 3',5'-cyclic-AMP phosphodiesterase 4B (Homo sapiens) (UniProt Q07343); assay: qHTS Assay for Inhibitors of PDE-IV (AID 607; active = well fitted activation curve with a large enough effect in the main read-out, with a control signal flat, not every such curve was filed as active; note: % of control where 0% means no effect)
Chain of 3',5'-cyclic-AMP phosphodiesterase 4B (Homo sapiens) (Q07343 whole entry, looked up): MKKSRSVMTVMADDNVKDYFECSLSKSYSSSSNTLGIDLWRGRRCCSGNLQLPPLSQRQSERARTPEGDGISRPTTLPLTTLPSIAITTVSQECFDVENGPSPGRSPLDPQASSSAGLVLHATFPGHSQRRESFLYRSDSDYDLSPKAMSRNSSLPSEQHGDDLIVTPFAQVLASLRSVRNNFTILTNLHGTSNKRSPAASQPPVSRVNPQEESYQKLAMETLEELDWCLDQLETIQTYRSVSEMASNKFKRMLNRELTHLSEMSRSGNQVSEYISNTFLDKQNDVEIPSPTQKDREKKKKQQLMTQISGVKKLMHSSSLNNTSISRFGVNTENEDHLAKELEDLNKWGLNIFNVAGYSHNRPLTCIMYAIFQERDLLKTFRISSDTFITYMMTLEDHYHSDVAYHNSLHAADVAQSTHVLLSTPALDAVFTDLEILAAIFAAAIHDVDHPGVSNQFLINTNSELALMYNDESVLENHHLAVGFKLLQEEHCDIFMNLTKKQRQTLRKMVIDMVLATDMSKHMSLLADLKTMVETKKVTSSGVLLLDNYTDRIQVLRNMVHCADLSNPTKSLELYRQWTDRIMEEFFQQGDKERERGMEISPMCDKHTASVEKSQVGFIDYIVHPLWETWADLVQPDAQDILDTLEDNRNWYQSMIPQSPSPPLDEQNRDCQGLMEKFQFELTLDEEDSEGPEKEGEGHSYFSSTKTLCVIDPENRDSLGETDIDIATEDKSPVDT
Method in brief: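 HEK293 ACTOne cells with CNG channel (1000/well), endogenous PDE4; membrane potential dye, compounds up to 22.9 uM final. Fluorescence Ex 535/Em 590; RO 20-1724 (100 uM final) as reference.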

[7] = qHTS Assay for Lipid Storage Modulators (AID 1519; calls by dose curve); details: Drosophila S3 cells, BODIPY lipid droplet/cell ratio, laser cytometry, cells loaded with oleic acid
Method in brief: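 Cells seeded at 5,000 per well were treated with compounds over a concentration series and loaded with oleic acid (400 uM, as added). Lipid droplet fluorescence (488 nm excitation, 500-530 nm channel) was read by laser-scanning cytometry and normalized to 20 uM Triacsin C.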

[8] = target: Glucocorticoid receptor (Homo sapiens) (UniProt P04150); assay: GR-GFP Redistribution (AID 450;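 active = compounds whose dose series gives a full or clear partial fitted curve of increased nuclear translocation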; note: potency is the fitted concentration of half-maximal effect); details: U2OS GR-GFP nuclear translocation, laser cytometry, 2 h
[9] = target: ATP-dependent 6-phosphofructokinase (Trypanosoma brucei brucei) (UniProt O15648); assay: qHTS Assay to Find Inhibitors of T. brucei phosphofructokinase: hit validation (AID 492961);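 note: luminescence reports ADP formed as PFK phosphorylates fructose-6-phosphate with ATP; % is set by controls: 0 for no effect and ±100 for the full control effect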
Chain of ATP-dependent 6-phosphofructokinase (Trypanosoma brucei brucei) (O15648 whole entry, looked up): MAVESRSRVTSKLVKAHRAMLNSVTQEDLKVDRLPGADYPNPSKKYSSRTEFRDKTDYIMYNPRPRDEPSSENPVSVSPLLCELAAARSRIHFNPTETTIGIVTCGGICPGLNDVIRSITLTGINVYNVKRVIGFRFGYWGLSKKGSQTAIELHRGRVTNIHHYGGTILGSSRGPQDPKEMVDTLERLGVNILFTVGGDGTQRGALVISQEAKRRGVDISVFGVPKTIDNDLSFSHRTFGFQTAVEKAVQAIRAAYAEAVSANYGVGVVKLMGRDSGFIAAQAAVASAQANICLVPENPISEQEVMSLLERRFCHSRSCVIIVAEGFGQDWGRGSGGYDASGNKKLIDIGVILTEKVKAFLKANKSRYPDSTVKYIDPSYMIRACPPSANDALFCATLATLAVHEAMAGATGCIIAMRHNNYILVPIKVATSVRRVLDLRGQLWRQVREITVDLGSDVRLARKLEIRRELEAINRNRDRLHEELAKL
Method in brief: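 Measures ADP output of PFK (1.25 nM) at 0.1 mM ATP, 0.5 mM F6P, pH 8.0 TEA buffer with 5 mM MgCl2. No-enzyme wells define full inhibition; uninhibited enzyme wells define zero.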

[10] = qHTS profiling for inhibitors of Plasmodium falciparum proliferation (AID 504749);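 note: 0% = DMSO vehicle and full inhibition = artemisinin control; nearly all actives have a fitted effect of over 60% in size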; details: P. falciparum in erythrocytes, SYBR Green DNA, 72 h
Method in brief: (§1)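 In a 72 h erythrocytic culture (37 C, humidified, 5% CO2) at 2.5% hematocrit and 0.3% starting parasitemia, compounds were tested; SYBR Green I in detergent lysis buffer stained parasite DNA overnight.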

[11] = test system: AS120; assay: as above; details: P. falciparum in erythrocytes, SYBR Green DNA, 72 h; series mostly up to 28.7 µM
Method in brief: as §1

[12] = test system: CP238; assay: as above; details: P. falciparum in erythrocytes, SYBR Green DNA, 72 h; series mostly up to 12.8 µM
Method in brief: as §1

[13] = test system: CP250; assay: as above; details: P. falciparum in erythrocytes, SYBR Green DNA, 72 h; series mostly up to 12.8 µM
Method in brief: as §1

[14] = test system: CP262; assay: as above; details: P. falciparum in erythrocytes, SYBR Green DNA, 72 h; series mostly up to 12.8 µM
Method in brief: as §1

[15] = test system: CP265; assay: as above; details: P. falciparum in erythrocytes, SYBR Green DNA, 72 h; series mostly up to 12.8 µM
Method in brief: as §1

[16] = test system: FAB9; assay: as above; details: P. falciparum in erythrocytes, SYBR Green DNA, 72 h; series mostly up to 12.8 µM
Method in brief: as §1

[17] = test system: JCK; assay: as above; details: P. falciparum in erythrocytes, SYBR Green DNA, 72 h; series mostly up to 12.8 µM
Method in brief: as §1

[18] = test system: PC49; assay: as above; details: P. falciparum in erythrocytes, SYBR Green DNA, 72 h; series mostly up to 12.8 µM
Method in brief: as §1

[19] = AP1 Signaling Pathway (AID 357; active = well fitted curve in either direction with a large enough effect, not every such curve was filed as active; note: % is set by controls: 0 for no effect and ±100 for the full control effect); details: ME-180 AP-1-bla reporter, EGF-induced, beta-lactamase ratio, 5 h; at 7.69 µM (top of the series) unless noted
Method in brief: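 ME-180 cells with beta-lactamase reporter under AP-1 response element, stimulated with EC50 EGF; compounds tested in titration series, 5 h at 37 °C. CCF4 substrate added 2.5 h at room temperature; 460/530 nm emission ratio gave %activity and AC50.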

[20] = target: Ubiquitin carboxyl-terminal hydrolase 1 (Homo sapiens) (UniProt O94782); assay: Inhibitors of USP1/UAF1: Pilot qHTS (AID 504865);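 note: rhodamine fluorescence freed from ubiquitin-rhodamine substrate followed over time; top concentration of the series differs between compounds; % is set by controls: 0 for no effect and ±100 for the full control effect; nearly all actives have a fitted effect of over 35% in size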
Chain of Ubiquitin carboxyl-terminal hydrolase 1 (Homo sapiens) (O94782 whole entry, looked up): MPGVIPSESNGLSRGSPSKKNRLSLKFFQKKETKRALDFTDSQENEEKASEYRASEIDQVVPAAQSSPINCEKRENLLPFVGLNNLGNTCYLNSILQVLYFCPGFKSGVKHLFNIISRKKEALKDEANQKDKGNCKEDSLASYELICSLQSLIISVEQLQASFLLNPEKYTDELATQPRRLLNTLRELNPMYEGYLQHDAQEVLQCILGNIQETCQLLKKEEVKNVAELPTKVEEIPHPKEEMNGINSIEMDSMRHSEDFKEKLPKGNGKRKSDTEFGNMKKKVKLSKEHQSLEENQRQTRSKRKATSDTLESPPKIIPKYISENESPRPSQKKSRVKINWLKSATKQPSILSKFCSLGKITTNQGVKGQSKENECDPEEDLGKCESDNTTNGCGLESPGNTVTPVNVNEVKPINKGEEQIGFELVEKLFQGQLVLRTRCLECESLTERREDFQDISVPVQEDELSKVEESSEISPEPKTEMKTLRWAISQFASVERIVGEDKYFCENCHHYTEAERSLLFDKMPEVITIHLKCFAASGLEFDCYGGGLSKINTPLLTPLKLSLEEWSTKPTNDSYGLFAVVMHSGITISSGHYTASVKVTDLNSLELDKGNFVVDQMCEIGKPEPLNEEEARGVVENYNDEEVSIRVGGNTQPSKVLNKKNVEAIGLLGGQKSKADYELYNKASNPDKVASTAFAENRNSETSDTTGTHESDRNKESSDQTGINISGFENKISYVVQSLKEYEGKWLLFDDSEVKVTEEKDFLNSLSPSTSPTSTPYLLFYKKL
Method in brief: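 Deubiquitinase activity followed as kinetic rhodamine fluorescence release from 150 nM Ub-Rho. 1 nM USP1/UAF1 with compound, after 15 min room-temperature preincubation, in HEPES pH 7.8 buffer containing TCEP, EDTA, BSA and Tween-20.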

[21] = at 7.69 µM (top of the series) unless noted
[22] = measured here: cell count channel max response
[23] = measured here: lipid channel max response
[24] = at 28.7 µM (top of the series), parasite line B

O=C(c1cc(C(F)(F)F)cc(C(F)(F)F)c1)N1CCC2(CC1)CCN(c1ncccn1)CC2
23.2%: max response [7, 23]
13.8%: max response [7, 22]
inactive: Potency [1] | activity change, negative = inhibition [2, 21] 28.8% | activity, negative = inhibition [3, 21] -7.73% | Potency [4] > 46 µM | Potency [5] | Potency [6] | activity change, negative = inhibition ([7]; at 57.5 µM (top of the series)) 3.41%

Nc1ccn(C2OC(CO)C(O)C2O)c(=O)n1 (stereo not drawn)
inactive: activity change, negative = inhibition ([7]; at 57.5 µM (top of the series)) 2.01% and 0.795%
-5.62% and 10.3%: max response [7, 23]
-9.2% and 5.05%: max response [7, 22]

CC(=O)OCC1=C(C(=O)O)N2C(=O)[C@@H](NC(=O)CSc3ccncc3)[C@@H]2SC1
-13.2%: max response [7, 23]
-7.14%: max response [7, 22]
inactive: Potency [1] | activity change, negative = inhibition ([2]; at 17.2 µM (top of the series)) 7.12% | activity change, negative = inhibition ([2]; at 38 µM (top of the series)) 4.33% | activity, negative = inhibition ([3]; at 17.2 µM (top of the series)) 8.61% | activity, negative = inhibition ([3]; at 38 µM (top of the series)) -9.45% | Potency [8] > 46 µM and > 20.6 µM | Potency [4] > 46 µM and > 20.6 µM | Potency [5] | Potency [6] | activity change, negative = inhibition ([7]; at 25.7 µM (top of the series)) -4.27% | outcome [9] | activity, negative = inhibition ([10]; at 28.7 µM (top of the series), parasite line A) -4.5% | activity, negative = inhibition [10, 24] -4.99% | Potency [11] | Potency [12] | Potency [13] | Potency [14] | Potency [15] | Potency [16] | Potency [17] | Potency [18]

CCCN1C[C@H](CSC)C[C@H]2c3cccc4[nH]cc(c34)C[C@@H]21
-9.12%: max response [7, 23]
active: Potency [1] 3.16 µM and 1.58 µM
-9.01%: max response [7, 22]
inactive: activity change, negative = inhibition [19] -5.45% [at 17.2 µM] | activity, negative = inhibition [3, 21] 6.37% [at 17.2 µM] | Potency [8] > 20.6 µM and > 46 µM | Potency [4] > 20.6 µM and > 46 µM | Potency [5] | activity change, negative = inhibition ([7]; at 25.7 µM (top of the series)) -0.938%

Cc1ccccc1[C@@H](OCCN(C)C)c1ccccc1
0.329%: max response [7, 22]
inactive: activity change, negative = inhibition [19] 26.9% [at 17.2 µM] | Potency [1] | activity, negative = inhibition ([3]; at 17.2 µM (top of the series)) 5.39% | activity, negative = inhibition ([3]; at 38 µM (top of the series)) 20.8% | Potency [8] > 46 µM and > 20.6 µM | Potency [4] > 46 µM and > 20.6 µM | Potency [5] | Potency [6] | activity change, negative = inhibition ([7]; at 25.7 µM (top of the series)) -1.18%
1.49%: max response [7, 23]

O=c1[nH]cnc2c1ncn2C1OC(CO)C(O)C1O (stereo not drawn)
inactive: activity change, negative = inhibition ([7]; at 57.5 µM (top of the series)) 5.69% and -3.39% and 2.45% | outcome [9] | Potency [20] | activity, negative = inhibition [10, 24] 13.3% | Potency [11] | Potency [12] | Potency [13] | Potency [14] | Potency [15] | Potency [16] | Potency [17] | Potency [18]
8.98% and -19.5% and -3.51%: max response [7, 22]
14% and -19.8% and 0.274%: max response [7, 23]

Cn1c(=O)c2c(ncn2C[C@@H](O)CO)n(C)c1=O
-0.539%: max response [7, 22]
-0.706%: max response [7, 23]
inactive: activity change, negative = inhibition [19] 9.72% [at 17.2 µM] | Potency [1] | activity change, negative = inhibition [2, 21] -4.3% [at 17.2 µM] | activity, negative = inhibition [3, 21] 11.3% [at 17.2 µM] | Potency [8] > 20.6 µM | Potency [4] > 20.6 µM | Potency [5] | Potency [6] | activity change, negative = inhibition ([7]; at 25.7 µM (top of the series)) 0.654% | outcome [9] | Potency [20] | activity, negative = inhibition ([10]; at 12.8 µM (top of the series), parasite line A) 0.439% | activity, negative = inhibition ([10]; at 12.8 µM (top of the series), parasite line B) -2.95% | Potency [11] | Potency [12] | Potency [13] | Potency [14] | Potency [15] | Potency [16] | Potency [17] | Potency [18]

O=C(O)[C@H]1CCCN(CCC=C(c2ccccc2)c2ccccc2)C1
-26.7%: max response [7, 23]
inactive: activity change, negative = inhibition [19] 3.95% [at 38 µM] | activity change, negative = inhibition [2, 21] -15.6% [at 38 µM] | activity, negative = inhibition [3, 21] 26.3% [at 38 µM] | Potency [8] > 46 µM | Potency [4] > 46 µM | Potency [5] | Potency [6] | activity change, negative = inhibition ([7]; at 57.5 µM (top of the series)) -4.66%
inactive and 31.6 µM (active): Potency [1]
-22.7%: max response [7, 22]
